# This is a sample that favours compounds with a hit; in the whole collection about 1.3% have one here.
# UBC13 polyUb = blocks human UBC13 polyubiquitin chain formation. P61088. inhibition, % at 20 µM. 330,000 tested, 0.47% active. TR-FRET; in the data active = inhibition above about 45%, passing the limit was not always enough
# RAD54 branch = inhibitors of human RAD54 branch migration | RAD54 Holliday junction branch migration, FAM/BHQ fluorescence | inhibition, % at 10.4 µM | 360,000 tested, 0.14% active | AID 602329;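 active = mean normalized replicate activity at least 40 and at least half of replicates scoring 40 or more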;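 note: 0% = median of neutral control wells and 100% = median of positive control wells; inhibitors cause a drop in the FAM fluorescence signal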
# Target sequence (Q92698 whole entry, looked up): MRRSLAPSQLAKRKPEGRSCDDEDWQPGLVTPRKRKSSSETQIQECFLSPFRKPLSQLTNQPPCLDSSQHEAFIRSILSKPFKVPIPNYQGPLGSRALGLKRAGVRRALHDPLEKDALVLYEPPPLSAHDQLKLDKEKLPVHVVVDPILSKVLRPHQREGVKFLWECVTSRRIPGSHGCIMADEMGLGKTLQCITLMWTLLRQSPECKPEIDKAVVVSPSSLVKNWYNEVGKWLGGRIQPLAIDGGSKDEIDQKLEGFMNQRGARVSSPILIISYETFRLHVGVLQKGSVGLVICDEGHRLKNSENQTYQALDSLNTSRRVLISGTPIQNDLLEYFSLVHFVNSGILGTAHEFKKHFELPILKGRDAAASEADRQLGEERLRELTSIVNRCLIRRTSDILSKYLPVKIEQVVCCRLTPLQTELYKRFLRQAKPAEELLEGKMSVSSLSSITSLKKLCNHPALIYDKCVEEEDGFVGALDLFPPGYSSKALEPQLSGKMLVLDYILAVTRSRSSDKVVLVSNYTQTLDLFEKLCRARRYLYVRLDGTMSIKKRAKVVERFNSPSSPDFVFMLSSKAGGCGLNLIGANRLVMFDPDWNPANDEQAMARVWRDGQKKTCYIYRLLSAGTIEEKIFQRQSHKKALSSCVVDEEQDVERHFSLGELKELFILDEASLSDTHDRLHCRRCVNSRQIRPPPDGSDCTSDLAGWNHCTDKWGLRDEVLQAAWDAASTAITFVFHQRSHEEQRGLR
# PREPL inh = inhibitors of human prolyl oligopeptidase-like enzyme PREPL; recombinant PREPL, fluorescence polarization activity-based probe; inhibition, % at 5.96 µM; 320,000 tested, 0.68% active; in the data active = inhibition above about 43%;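 note: 0% = enzyme with DMSO and 100% = wells lacking enzyme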
# FID counter = displaces DNA intercalator in HCV helicase counter-screen; inhibition, % at 7.9 µM; 290,000 tested, 0.17% active; DNA fluorescent intercalator displacement, fluorescence; in the data active = inhibition above about 37%;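 note: 0% = vehicle and 100% = reference compound; higher means more ethidium bromide displaced from hairpin DNA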
# MIN6 prolif-1 = inducers of beta-cell replication in MIN6 cells. MIN6 cells proliferation, ATPlite luminescence, 48 h; cells starved in 0.2% serum; 100% = growth in 10% serum. proliferation, % at 10 µM. 330,000 tested, 0.29% active. AID 2380;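 active = compounds whose signal lies at least 3.5 SD above the mean of all wells on their plate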;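 note: 0% = DMSO-treated cells in low-serum medium and 100% = 10% serum control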
# RAD52 anneal inh = RAD52 (human) annealing inhibition | recombinant RAD52 DNA annealing, FRET fluorescence | inhibition, % at 18.7 µM | 360,000 tested, 0.46% active;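 active = every replicate showing at least 50% inhibition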
# MIN6 prolif-2 = MIN6 beta-cell replication induction, confirmed. AID 463095. MIN6 beta-cell proliferation, ATPlite luminescence, 48 h; cells kept in 0.2% serum; scaled between 0.2% and 10% serum. proliferation increase, % at 50 µM. 920 tested, under 10 active. shares compounds with MIN6 prolif-1;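 active = proliferation increase above 40% at any of the four tested concentrations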
# The depositor's hits bear a star; . = not tested or not shown.
SMILES,UBC13 polyUb,RAD54 branch,PREPL inh,FID counter,MIN6 prolif-1,RAD52 anneal inh,MIN6 prolif-2
COc1ccc2c3c(n(C)c2c1)[C@@H](CO)N(Cc1ccccc1)CC31CCN(C(=O)Nc2cccc(F)c2)CC1,.,.,.,.,.,-1,.
CS(=O)(=O)NCCNc1ccc(Cl)cc1[N+](=O)[O-],-64,.,3,-6,7.7*,-3,-1
Cc1ccc(S(=O)(=O)N2C[C@@H](O)COC[C@@H]3O[C@H](CC(=O)NCC4CCCCC4)CC[C@H]32)cc1,.,-2,.,.,.,27,.
O=C(N/N=C/c1ccncc1)c1nc(-c2ccccc2)n2c1CCCCC2,3,7,8,-27,8.3*,.,2
Cc1cc2nc(-c3ccncc3)cc(C(F)(F)F)n2n1,9,.,6,-2,9.3*,-34,4
O=C(Cc1ccc(-c2ccccc2)cc1)Nc1ccccc1,-3,-1,-4,-3,6.0*,-15,-1
O=C1O[C@H](c2ccccc2)[C@H](c2ccccc2)N2[C@H]1[C@@H](C(=O)N1CCN(c3ncccn3)CC1)[C@]1(C(=O)Nc3ccccc31)[C@H]2c1ccc(O)cc1,.,-8,.,.,.,10,.
Cc1cccc(C)c1OCC(=O)Nn1c(COc2ccccc2)nc2ccccc2c1=O,-3,.,-7,-25,19*,.,3
COc1ccccc1S(=O)(=O)N1CC[C@@H]2[C@H](CO)N(C)c3ccc(C#Cc4cccc(F)c4)cc3[C@@H]21,.,9,.,.,.,.,.
CO[C@@H]1CN(C)C(=O)c2ccc(NC(=O)C3CC3)cc2OC[C@H](C)N(CCc2ccccc2)C[C@H]1C,.,.,.,.,.,-6,.
C[C@H](NC(=O)C[C@@H]1C[C@@H]2c3cc(NC(=O)CC4CC4)ccc3O[C@@H]2[C@@H](CO)O1)c1ccccc1,.,3,.,.,.,12,.
c1ccc(Cn2nnnc2C(c2ccccc2)N2CCN(c3nc4ccccc4s3)CC2)cc1 (stereo not given),1,-2,27,0,-1,.,.
CCC(C)(C(=O)NC1CCCC1)N(Cc1ccco1)C(=O)c1ccc2c(c1)OCO2 (stereo not given),7,-2,-1,-26,8.7*,.,-4
COc1ccc(S(=O)(=O)N(C)C[C@@H]2Oc3ccc(NS(=O)(=O)c4ccc(C)cc4)cc3C(=O)N([C@H](C)CO)C[C@@H]2C)cc1,.,.,.,.,.,4,.
CCOc1ccccc1Nc1cc2n(c(=O)n1)CCc1cc(OC)c(OC)cc1-2,-3,.,5,-26,12*,1,-1
COc1cc(/C=N/NC(=O)CCOc2ccccc2C)cc(Br)c1O,4,.,-12,-10,7.3*,-18,-4
CCN(CC)S(=O)(=O)c1ccc(OC(C)C)c(NC(=O)C2=COCCO2)c1,-2,-10,-3,.,16*,3,-6
COc1ccc(-c2nn3c(C4CCCCC4)nnc3s2)cc1OC,-17,0,-3,-21,9.1*,.,-6
CCOc1cc(/C=N/n2nnnc2N)ccc1OCc1c(C)no[n+]1[O-],15,-2,-6,-1,0.0*,.,3
CCCCCCCC/C=C\CCCCCCCC(=O)O,8,.,2,.,1,-11,.
C[C@H](CO)N1C[C@H](C)[C@@H](CN(C)S(=O)(=O)c2ccc(Cl)cc2)Oc2c(NS(C)(=O)=O)cccc2C1=O,.,-8,.,.,.,-2,.
CCC(=O)N1C[C@@H](C)[C@@H](OC)CN(C)C(=O)c2ccc(NC(=O)c3cc(C)on3)cc2OC[C@@H]1C,.,7,.,.,.,.,.
CCc1ccc(NC(=O)c2noc3c2CCc2ccccc2-3)cc1,6,6,-11,4,7.2*,.,-1
CCCCNC(=O)Nc1nnc(C(C)(C)C)s1,7,-6,1,-13,5.1*,-7,1
CN1C(=O)c2cc(NC(=O)Nc3ccc(Cl)cc3)ccc2OC[C@H]2O[C@@H](CC(=O)NCCN3CCCCC3)CC[C@H]21,.,15,.,.,.,41,.
COc1ccc(C2=Nn3c(nnc3-c3ccncc3)SC2)cc1,-4,1,4,-14,14*,.,4
COc1ccc(CCNC(=O)c2cc3c(=O)n4ccccc4nc3n(CC3CCCO3)c2=N)cc1OC (stereo not given),-6,12,4,10,-1,10,.
O=C(c1cccs1)c1coc2ccc(O)c(CN3CCOCC3)c12,1,9,42,-3,1,9,.
